# From publication PMC7862700, “An all-to-all approach to the identification of sequence-specific readers for epigenetic DNA modifications on cytosine”
# Key:
# Assay in all cases: DAPPL (digital affinity profiling via proximity ligation, sequencing); 10 mM Tris-HCl pH 7.5, 50 mM NaCl, 1 mM DTT, 4% glycerol, room temperature, 30 min; GST-TFs on glutathione beads, 16-mer random dsDNA library, 0.1% formaldehyde crosslink after washing; high values mean tight binding
# FEV = biological target: T1, FEV (Homo sapiens, UniProt Q99581 1-238); details: protein: recombinant; tags: N-terminal GST; dsDNA, one strand shown
# T1 sequence: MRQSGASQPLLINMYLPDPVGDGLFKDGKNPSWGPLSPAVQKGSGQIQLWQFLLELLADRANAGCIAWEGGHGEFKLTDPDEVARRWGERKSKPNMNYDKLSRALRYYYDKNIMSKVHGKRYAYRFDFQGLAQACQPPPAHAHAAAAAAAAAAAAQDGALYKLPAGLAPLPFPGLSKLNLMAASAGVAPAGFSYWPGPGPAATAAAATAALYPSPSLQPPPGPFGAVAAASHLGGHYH
# In short: (§1)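 Binding signal is given per hexamer as its read frequency for a factor divided by its frequency in the tag-only sample. GST-fused human transcription factors were expressed in yeast, captured on glutathione beads, barcoded with DNA and pooled with that sample, then incubated with 200 nmole of a 16-mer random double-stranded DNA library in Tris/NaCl/DTT/glycerol buffer for 30 min at room temperature. The pools were then washed, crosslinked, proximity-ligated, amplified by PCR and sequenced on an Illumina NextSeq500.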
# ETV5 = ETV5 (Homo sapiens, UniProt P41161 1-510); details: protein: recombinant; tags: N-terminal GST; dsDNA, one strand shown
# ETV5, sequence (P41161 whole entry): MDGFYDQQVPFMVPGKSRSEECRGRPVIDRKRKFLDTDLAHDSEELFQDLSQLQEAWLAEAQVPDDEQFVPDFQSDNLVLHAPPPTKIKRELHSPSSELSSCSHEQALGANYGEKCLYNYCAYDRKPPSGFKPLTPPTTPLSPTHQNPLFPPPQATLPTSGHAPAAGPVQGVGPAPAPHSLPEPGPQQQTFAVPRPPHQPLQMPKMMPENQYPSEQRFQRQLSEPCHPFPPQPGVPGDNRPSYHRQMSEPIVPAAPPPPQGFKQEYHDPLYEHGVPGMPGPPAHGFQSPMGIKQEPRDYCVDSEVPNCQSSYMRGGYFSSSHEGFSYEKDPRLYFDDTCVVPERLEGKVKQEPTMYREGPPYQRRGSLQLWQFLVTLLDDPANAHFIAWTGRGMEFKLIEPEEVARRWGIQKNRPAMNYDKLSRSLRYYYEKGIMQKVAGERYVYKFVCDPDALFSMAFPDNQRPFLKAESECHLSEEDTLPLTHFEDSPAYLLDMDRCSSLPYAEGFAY
# In short: as §1
# HSF1 = HSF1 (Homo sapiens, UniProt Q00613 1-529); details: protein: recombinant; tags: N-terminal GST; chain copies: 3; dsDNA, one strand shown
# HSF1, sequence (Q00613 whole entry): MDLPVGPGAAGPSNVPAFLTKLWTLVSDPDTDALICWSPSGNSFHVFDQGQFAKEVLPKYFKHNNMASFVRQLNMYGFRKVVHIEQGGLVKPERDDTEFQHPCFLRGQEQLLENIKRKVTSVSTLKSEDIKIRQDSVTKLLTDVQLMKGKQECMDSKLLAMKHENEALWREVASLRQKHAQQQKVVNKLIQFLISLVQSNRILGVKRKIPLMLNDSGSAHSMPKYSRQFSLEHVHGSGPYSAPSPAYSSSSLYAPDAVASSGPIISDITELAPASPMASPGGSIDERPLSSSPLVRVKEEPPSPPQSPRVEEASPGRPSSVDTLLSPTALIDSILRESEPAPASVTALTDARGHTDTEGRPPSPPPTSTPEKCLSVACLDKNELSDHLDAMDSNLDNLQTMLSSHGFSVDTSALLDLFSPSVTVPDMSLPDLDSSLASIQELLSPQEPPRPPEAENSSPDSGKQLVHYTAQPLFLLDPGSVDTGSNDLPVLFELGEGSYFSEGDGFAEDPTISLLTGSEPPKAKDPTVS
# In short: as §1
# SPIC = biological target: T2, SPIC (Homo sapiens, UniProt Q8N5J4 1-248); details: protein: recombinant; tags: N-terminal GST; dsDNA, one strand shown
# T2 sequence: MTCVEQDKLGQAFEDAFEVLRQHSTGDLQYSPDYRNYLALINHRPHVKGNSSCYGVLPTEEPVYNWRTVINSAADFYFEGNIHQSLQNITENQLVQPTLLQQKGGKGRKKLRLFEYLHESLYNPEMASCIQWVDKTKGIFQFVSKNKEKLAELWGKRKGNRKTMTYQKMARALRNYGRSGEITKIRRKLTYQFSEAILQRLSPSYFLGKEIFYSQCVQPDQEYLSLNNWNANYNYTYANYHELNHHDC
# In short: as §1
# ELF4 = ELF4 (Homo sapiens, UniProt Q99607 1-663); details: protein: recombinant; tags: N-terminal GST; dsDNA, one strand shown
# ELF4, sequence (Q99607 whole entry): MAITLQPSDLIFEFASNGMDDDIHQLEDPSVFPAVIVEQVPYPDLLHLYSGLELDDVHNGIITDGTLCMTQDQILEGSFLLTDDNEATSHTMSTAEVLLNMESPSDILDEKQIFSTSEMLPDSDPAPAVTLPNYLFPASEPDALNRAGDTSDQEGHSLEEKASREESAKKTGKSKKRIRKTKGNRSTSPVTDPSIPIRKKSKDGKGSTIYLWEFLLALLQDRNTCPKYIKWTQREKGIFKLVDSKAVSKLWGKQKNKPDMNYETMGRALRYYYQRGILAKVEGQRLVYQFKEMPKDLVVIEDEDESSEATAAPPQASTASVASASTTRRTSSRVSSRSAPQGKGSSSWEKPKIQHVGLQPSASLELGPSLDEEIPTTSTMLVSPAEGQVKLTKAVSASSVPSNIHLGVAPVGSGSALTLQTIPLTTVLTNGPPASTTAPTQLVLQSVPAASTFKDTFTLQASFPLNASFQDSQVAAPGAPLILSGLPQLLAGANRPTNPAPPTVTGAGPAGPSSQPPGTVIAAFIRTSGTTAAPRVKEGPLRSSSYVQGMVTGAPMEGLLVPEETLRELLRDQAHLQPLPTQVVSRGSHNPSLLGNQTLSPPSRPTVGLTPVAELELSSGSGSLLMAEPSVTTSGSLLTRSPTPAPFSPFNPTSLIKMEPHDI
# In short: as §1
# ELK4 = biological target: T3, ELK4 (Homo sapiens, UniProt P28324-2 1-405); details: protein: recombinant; tags: N-terminal GST; dsDNA, one strand shown
# T3 sequence: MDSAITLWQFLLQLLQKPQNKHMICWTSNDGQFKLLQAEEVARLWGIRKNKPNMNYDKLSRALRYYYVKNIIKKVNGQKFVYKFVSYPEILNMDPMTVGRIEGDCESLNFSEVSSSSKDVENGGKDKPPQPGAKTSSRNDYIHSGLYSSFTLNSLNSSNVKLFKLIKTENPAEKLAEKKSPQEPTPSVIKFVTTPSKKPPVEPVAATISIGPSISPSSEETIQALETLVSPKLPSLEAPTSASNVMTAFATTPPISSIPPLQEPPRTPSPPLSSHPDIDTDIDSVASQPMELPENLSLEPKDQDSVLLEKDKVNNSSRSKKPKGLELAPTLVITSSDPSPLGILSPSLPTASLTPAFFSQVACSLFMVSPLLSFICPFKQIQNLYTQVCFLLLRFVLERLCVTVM
# In short: as §1
# ETV2 = biological target: T4, ETV2 (Homo sapiens, UniProt O00321 1-342); details: protein: recombinant; tags: N-terminal GST; dsDNA, one strand shown
# T4 sequence: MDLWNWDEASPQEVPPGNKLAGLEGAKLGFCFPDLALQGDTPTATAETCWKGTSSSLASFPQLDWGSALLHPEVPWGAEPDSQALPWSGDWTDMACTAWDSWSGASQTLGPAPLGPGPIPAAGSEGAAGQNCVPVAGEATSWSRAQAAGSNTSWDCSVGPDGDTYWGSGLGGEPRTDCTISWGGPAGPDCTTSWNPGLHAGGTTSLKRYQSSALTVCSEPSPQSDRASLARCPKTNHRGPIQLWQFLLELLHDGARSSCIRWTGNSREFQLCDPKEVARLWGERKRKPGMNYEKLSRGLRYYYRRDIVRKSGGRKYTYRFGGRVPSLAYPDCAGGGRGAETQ
# In short: as §1
# ELF3 = biological target: T5, ELF3 (Homo sapiens, UniProt P78545 1-371); details: protein: recombinant; tags: N-terminal GST; dsDNA, one strand shown
# T5 sequence: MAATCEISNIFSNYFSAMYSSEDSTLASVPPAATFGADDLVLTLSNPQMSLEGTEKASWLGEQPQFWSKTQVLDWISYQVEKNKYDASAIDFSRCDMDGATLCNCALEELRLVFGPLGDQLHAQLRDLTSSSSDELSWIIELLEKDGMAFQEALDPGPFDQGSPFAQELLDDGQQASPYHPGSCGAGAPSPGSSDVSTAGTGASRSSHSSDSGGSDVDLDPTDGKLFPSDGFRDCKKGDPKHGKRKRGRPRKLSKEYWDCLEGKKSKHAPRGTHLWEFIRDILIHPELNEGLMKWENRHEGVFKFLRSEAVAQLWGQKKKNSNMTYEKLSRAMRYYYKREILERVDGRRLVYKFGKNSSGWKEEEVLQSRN
# In short: as §1
# CRX = CRX (Homo sapiens, UniProt O43186 1-299); details: protein: recombinant; tags: N-terminal GST; dsDNA, one strand shown
# CRX, sequence (O43186 whole entry): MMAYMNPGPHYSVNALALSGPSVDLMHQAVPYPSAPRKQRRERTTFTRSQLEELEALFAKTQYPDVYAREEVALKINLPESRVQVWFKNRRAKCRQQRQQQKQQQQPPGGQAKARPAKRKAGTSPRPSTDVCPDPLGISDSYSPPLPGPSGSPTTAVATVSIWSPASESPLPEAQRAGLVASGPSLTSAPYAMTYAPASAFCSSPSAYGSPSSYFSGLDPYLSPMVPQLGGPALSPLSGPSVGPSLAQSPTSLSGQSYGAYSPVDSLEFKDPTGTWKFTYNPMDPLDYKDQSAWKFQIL
# In short: as §1
# ETV1 = ETV1 (Homo sapiens, UniProt P50549 1-477); details: protein: recombinant; tags: N-terminal GST; dsDNA, one strand shown
# ETV1, sequence (P50549 whole entry): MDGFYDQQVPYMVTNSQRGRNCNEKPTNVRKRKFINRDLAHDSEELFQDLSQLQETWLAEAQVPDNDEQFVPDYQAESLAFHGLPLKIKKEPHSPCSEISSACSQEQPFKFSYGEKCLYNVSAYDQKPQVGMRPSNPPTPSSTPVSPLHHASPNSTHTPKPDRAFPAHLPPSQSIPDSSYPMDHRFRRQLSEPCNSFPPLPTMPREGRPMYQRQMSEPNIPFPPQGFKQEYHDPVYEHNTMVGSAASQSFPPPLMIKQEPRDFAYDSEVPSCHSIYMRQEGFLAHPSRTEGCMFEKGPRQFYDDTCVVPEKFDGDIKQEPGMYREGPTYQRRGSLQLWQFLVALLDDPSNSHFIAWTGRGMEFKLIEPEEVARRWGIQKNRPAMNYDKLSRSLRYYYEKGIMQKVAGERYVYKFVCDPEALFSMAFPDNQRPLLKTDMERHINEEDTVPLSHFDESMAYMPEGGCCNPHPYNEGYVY
# In short: as §1
# ERF = biological target: T6, ERF (Homo sapiens, UniProt P50548 1-548); details: protein: recombinant; tags: N-terminal GST; dsDNA, one strand shown
# T6 sequence: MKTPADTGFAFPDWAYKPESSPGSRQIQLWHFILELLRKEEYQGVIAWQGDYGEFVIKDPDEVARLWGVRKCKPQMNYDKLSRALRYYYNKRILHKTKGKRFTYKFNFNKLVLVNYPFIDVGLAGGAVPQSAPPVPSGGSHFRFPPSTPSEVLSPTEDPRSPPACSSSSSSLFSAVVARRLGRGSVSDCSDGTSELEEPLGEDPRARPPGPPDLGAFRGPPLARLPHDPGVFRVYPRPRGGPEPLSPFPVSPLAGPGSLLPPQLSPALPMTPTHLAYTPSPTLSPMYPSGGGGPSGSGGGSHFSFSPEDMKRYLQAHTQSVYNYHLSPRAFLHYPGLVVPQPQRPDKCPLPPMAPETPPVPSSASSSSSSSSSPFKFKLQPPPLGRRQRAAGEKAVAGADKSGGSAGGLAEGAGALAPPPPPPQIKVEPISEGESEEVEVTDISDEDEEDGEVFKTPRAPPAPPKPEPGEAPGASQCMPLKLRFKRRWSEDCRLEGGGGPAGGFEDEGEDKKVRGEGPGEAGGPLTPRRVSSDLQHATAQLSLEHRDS
# In short: as §1
# ETV3L = biological target: T7, ETV3L (Homo sapiens, UniProt Q6ZN32 1-361); details: protein: recombinant; tags: N-terminal GST; dsDNA, one strand shown
# T7 sequence: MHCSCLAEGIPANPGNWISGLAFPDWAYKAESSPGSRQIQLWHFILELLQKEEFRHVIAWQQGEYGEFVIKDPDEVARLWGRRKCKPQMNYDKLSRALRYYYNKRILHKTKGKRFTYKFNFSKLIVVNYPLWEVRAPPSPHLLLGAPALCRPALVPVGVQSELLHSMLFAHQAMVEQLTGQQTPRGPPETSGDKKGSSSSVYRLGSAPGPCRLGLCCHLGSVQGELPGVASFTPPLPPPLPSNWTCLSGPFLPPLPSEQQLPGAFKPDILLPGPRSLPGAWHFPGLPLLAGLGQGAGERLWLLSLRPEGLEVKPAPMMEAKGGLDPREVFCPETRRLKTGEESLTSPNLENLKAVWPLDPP
# In short: as §1
# ETS2 = biological target: T8, ETS2 (Homo sapiens, UniProt P15036 1-469); details: protein: recombinant; tags: N-terminal GST; dsDNA, one strand shown
# T8 sequence: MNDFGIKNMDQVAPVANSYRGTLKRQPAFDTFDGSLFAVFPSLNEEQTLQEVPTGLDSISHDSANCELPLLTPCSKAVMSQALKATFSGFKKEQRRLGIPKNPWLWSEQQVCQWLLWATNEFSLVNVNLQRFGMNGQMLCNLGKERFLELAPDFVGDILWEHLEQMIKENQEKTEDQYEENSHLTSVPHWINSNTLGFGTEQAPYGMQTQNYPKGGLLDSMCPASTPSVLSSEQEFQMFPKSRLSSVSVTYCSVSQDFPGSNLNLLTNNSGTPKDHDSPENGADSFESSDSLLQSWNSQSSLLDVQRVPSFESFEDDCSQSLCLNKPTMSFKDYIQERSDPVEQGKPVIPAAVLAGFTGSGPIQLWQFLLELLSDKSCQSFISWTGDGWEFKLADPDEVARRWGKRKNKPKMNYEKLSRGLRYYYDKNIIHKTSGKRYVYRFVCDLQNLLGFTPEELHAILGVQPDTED
# In short: as §1
# SPDEF = biological target: T9, SPDEF (Homo sapiens, UniProt O95238 1-335); details: protein: recombinant; tags: N-terminal GST; dsDNA, one strand shown
# T9 sequence: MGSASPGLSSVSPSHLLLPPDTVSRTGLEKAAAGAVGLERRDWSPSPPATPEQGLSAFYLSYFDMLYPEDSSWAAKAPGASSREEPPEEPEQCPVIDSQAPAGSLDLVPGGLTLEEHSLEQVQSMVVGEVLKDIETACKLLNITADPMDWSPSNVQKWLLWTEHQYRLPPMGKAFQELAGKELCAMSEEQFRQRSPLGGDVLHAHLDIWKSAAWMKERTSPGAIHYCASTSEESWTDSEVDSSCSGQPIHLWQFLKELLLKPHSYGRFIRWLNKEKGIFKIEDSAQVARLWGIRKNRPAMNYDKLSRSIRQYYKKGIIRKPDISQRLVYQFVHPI
# In short: as §1
# ETV7 = biological target: T10, ETV7 (Homo sapiens, UniProt Q9Y603 1-341); details: protein: recombinant; tags: N-terminal GST; dsDNA, one strand shown
# T10 sequence: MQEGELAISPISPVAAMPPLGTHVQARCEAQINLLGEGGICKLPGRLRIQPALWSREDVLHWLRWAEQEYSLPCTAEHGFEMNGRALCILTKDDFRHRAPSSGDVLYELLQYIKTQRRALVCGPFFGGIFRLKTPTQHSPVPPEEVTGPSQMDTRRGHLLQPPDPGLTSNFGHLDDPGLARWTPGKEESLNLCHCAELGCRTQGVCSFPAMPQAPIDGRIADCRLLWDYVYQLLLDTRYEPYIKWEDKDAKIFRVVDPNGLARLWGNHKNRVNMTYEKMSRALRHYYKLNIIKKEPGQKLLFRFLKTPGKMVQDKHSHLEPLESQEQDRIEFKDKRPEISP
# In short: as §1
# ELF5 = biological target: T11, ELF5 (Homo sapiens, UniProt Q9UKW6-2 1-255); details: protein: recombinant; tags: N-terminal GST; dsDNA, one strand shown
# T11 sequence: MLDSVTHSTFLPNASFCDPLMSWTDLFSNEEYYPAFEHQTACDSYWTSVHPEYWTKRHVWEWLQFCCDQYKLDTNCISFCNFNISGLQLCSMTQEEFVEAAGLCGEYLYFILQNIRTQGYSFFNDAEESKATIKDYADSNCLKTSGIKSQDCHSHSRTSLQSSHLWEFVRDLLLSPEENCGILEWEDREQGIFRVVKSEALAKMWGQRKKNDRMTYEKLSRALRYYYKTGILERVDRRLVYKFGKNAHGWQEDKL
# In short: as §1
# ETV3 = biological target: T12, ETV3 (Homo sapiens, UniProt P41162-2 1-143); details: protein: recombinant; tags: N-terminal GST; dsDNA, one strand shown
# T12 sequence: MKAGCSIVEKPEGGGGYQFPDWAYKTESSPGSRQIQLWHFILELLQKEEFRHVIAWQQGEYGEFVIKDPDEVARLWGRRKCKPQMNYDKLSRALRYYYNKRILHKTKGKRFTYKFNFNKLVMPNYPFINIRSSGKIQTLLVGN
# In short: as §1
# ETV6 = ETV6 (Homo sapiens, UniProt P41212 1-452); details: protein: recombinant; tags: N-terminal GST; dsDNA, one strand shown
# ETV6, sequence (P41212 whole entry): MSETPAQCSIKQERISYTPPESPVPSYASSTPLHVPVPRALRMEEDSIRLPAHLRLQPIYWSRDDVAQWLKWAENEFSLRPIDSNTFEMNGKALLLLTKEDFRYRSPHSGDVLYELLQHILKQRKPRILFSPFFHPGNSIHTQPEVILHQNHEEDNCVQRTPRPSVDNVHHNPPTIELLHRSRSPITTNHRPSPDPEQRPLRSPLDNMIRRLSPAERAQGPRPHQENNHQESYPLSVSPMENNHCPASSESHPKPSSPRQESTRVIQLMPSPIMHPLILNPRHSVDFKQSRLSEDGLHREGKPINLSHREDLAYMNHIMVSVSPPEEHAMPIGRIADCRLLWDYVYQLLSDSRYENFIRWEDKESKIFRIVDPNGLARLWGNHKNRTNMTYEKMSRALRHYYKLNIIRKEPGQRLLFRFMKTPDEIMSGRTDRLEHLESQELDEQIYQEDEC
# In short: as §1
sequence,measurement,setting,value
TAAATA,binding signal,FEV,"1.19 fold enrichment (6-mer frequency, TF over GST control)"
same,binding signal,ETV5,"1.27 fold enrichment (6-mer frequency, TF over GST control)"
same,binding signal,HSF1,"1.6 fold enrichment (6-mer frequency, TF over GST control)"
same,binding signal,SPIC,"1.17 fold enrichment (6-mer frequency, TF over GST control)"
same,binding signal,ELF4,"1.26 fold enrichment (6-mer frequency, TF over GST control)"
same,binding signal,ELK4,"1.27 fold enrichment (6-mer frequency, TF over GST control)"
same,binding signal,ETV2,"1.36 fold enrichment (6-mer frequency, TF over GST control)"
same,binding signal,ELF3,"1.3 fold enrichment (6-mer frequency, TF over GST control)"
same,binding signal,CRX,"2.12 fold enrichment (6-mer frequency, TF over GST control)"
same,binding signal,ETV1,"1.24 fold enrichment (6-mer frequency, TF over GST control)"
same,binding signal,ERF,"1.21 fold enrichment (6-mer frequency, TF over GST control)"
same,binding signal,ETV3L,"1.27 fold enrichment (6-mer frequency, TF over GST control)"
same,binding signal,ETS2,"1.27 fold enrichment (6-mer frequency, TF over GST control)"
same,binding signal,SPDEF,"1.15 fold enrichment (6-mer frequency, TF over GST control)"
same,binding signal,ETV7,"1.31 fold enrichment (6-mer frequency, TF over GST control)"
same,binding signal,ELF5,"1.16 fold enrichment (6-mer frequency, TF over GST control)"
same,binding signal,ETV3,"1.28 fold enrichment (6-mer frequency, TF over GST control)"
same,binding signal,ETV6,"1.32 fold enrichment (6-mer frequency, TF over GST control)"
